DRD3 antagonist = qHTS of D3 Dopamine Receptor Antagonist: qHTS. D(3) dopamine receptor (Homo sapiens), P35462. AID 652054, 2013. D3R cells, DiscoveRx beta-arrestin luminescence, antagonist mode; stronger effect = lower value. 2.5% of 360,000 active. max response, negative = inhibition, %; in the data active means max response below about -50%; inconclusive means no clear call, values can overlap the other calls; further: on the % scale 0 is the no-effect control and ±100 the full control effect
Target sequence (P35462 whole entry, looked up): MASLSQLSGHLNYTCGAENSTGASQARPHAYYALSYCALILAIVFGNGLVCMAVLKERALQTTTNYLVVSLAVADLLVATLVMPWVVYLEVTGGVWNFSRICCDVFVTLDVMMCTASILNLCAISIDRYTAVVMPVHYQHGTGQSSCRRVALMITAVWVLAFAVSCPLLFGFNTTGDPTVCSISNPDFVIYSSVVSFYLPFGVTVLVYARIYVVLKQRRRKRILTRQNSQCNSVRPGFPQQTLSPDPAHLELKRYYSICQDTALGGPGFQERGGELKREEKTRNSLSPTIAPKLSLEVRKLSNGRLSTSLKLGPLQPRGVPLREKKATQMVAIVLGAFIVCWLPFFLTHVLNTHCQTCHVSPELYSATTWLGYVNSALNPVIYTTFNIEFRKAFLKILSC
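Cells expressing the human receptor were seeded at 1500 cells/well, incubated overnight at 37 degrees C in 5% CO2, then exposed to library compounds with dopamine controls for 90 minutes at 37 degrees C before luminescent detection.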
ClpP mod = qHTS Assay for Activators of ClpP; 1.9% of 340,000 active; Potency, µM (titrated, usually from 57.5 µM), for inactives: at the highest dose activity change, negative = active; purified B. subtilis ClpP, FRET peptide cleavage, 20 min; active means well fitted falling curve with a large enough effect; inconclusive means small, poorly fitted or top-dose-only effect; inactive means no such curve, though single readings can be large or run the other way; further: potency means the concentration at half of the fitted maximal effect; the source files actives as falling curves though it sought activators and does not explain the sign; nearly all actives have a fitted effect of over 65% in size
Target sequence (P80244 whole entry, looked up): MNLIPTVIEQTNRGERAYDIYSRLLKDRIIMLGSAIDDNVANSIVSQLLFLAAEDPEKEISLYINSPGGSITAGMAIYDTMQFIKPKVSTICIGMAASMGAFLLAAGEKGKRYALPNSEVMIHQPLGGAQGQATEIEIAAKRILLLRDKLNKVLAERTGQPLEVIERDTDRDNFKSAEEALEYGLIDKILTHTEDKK
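Purified B. subtilis ClpP, 10 microg/mL final in Tris/HCl pH8 with KCl, BSA, glycerol and Tween-20, cleaved an Abz/nitrotyrosine-quenched decapeptide. Fluorescence (ex 320, em 430) was read at 0 and 20 min at room temperature. Delta was normalized to 5.8 microM ADEP and DMSO/no-enzyme controls.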
TDP1 cell CPT = qHTS for Inhibitors of human tyrosyl-DNA phosphodiesterase 1 (TDP1): qHTS in cells in presence of CPT; chicken DT40 Tdp1-/-;hTDP1 cells + 20 nM CPT, ATP luminescence, 48 h; Potency, µM (titrated, usually from 46.2 µM), inactives show top-dose activity change, negative = growth inhibition, hits mostly inhibitors; 12% of 420,000 active; further: potency means the concentration at half of the fitted maximal effect; on the % scale 0 is the no-effect control and ±100 the full control effect; nearly all actives have a fitted effect of over 55% in size
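Cell growth measured by CellTiter-Glo luminescence after a minimum 48 h, 37 C compound exposure with 20 nM CPT in Tdp1-knockout DT40 cells stably expressing hTDP1, seeded 400/well; qHTS titration format.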
TDP1 cell noCPT = qHTS for Inhibitors of human tyrosyl-DNA phosphodiesterase 1 (TDP1): qHTS in cells in absence of CPT | DT40 Tdp1-/- hTDP1 cells, no CPT, ATP luminescence, 48 h | Potency, µM (highest dose often 46.2 µM), without a hit: top-dose activity change, negative = growth inhibition, most hits filed as inhibitors | 15% of 420,000 active | AID 686978, 2013; further: potency means the concentration at half of the fitted maximal effect; on the % scale 0 is the no-effect control and ±100 the full control effect; nearly all actives have a fitted effect of over 55% in size
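Growth kinetics read by CellTiter-Glo luminescence after ≥48 hr at 37 °C. Cells: DT40 Tdp1-/- stably carrying human TDP1, 400 per well, compound exposure in the absence of CPT (DMSO vehicle).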
IL1B secr inh = qHTS for Inhibitors of Inflammasome Signaling: IL-1-beta AlphaLISA Primary Screen. activity change, % at 57.5 µM. THP-1 LPS/ATP IL-1B secretion, AlphaLISA, 16 h; stronger effect = lower value. 4.7% of 360,000 active. AID 743279, 2014; in the data active means activity change below about -50%; inconclusive means mostly about -30% to -49%; further: on the % scale 0 is the no-effect control and ±100 the full control effect
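THP-1 cells pretreated 1 hr with compounds (up to 57.5 uM final), then stimulated with LPS (250 ng/mL final) plus ATP (1.25 mM final); secreted IL-1B measured by AlphaLISA after 16 hr, decreased signal indicating inhibition.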
D3 ag = qHTS of D3 Dopamine Receptor Agonist: qHTS | max activation, % | D3R DiscoveRx beta-arrestin cells, luminescence, 90 min | D(3) dopamine receptor (Homo sapiens), P35462 | 0.58% of 410,000 active | AID 652048, 2013; in the data active means max activation above about 30%; further: 0% is about no effect
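Agonist-mode cell screen: cells plated at 1500/well and incubated overnight at 37 °C, then exposed to library compounds for 90 min at 37 °C. Detection reagent was added for 30–60 min at room temperature, and luminescence was read.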
* = called active by the depositor; ? = inconclusive; nt = not tested or not shown; [ ] = remark or other dose. Only some compounds are listed: those with a hit (about 21% of all), similar ones and a draw of the others. Unless noted, the call rests on the fitted dose curve; in most records, active means well fitted inhibition curve with a large enough effect; inconclusive means small, poorly fitted or top-dose-only effect; inactive means flat fitted curve, though single readings scatter.

SMILES	DRD3 antagonist	ClpP mod	TDP1 cell CPT	TDP1 cell noCPT	IL1B secr inh	D3 ag
Cc1cccc(NC(=O)Nc2nnc(N3CCCCC3C)s2)c1C (centres undefined)	-8.6	0.2%	6.2%	?	11.2	4.2
Cc1cccc(-c2nn(-c3ccccc3)cc2C(=O)N2CCN(C3CCS(=O)(=O)C3)CC2)c1 (centres undefined)	0.5	-3.0%	-3.9%	-5.5%	1.8	-19.2
O=C(CSc1nc2c(oc3ccccc32)c(=O)n1-c1ccccc1)Nc1ccccc1F	nt	-13.2%	?	?	nt	0.9
COc1cccc(C2CC(c3cccs3)=NN2C(=O)c2ccco2)c1O (centres undefined)	-6.1	-2.0%	-1.0%	-11.1%	12.9	26.7
OC[C@H]1O[C@@H]2O[C@H]3[C@H](O)[C@@H](O)[C@@H](O[C@H]4[C@H](O)[C@@H](O)[C@@H](O[C@H]5[C@H](O)[C@@H](O)[C@@H](O[C@H]6[C@H](O)[C@@H](O)[C@@H](O[C@H]7[C@H](O)[C@@H](O)[C@@H](O[C@H]8[C@H](O)[C@@H](O)[C@@H](O[C@H]1[C@H](O)[C@H]2O)O[C@@H]8CO)O[C@@H]7CO)O[C@@H]6CO)O[C@@H]5CO)O[C@@H]4CO)O[C@@H]3CO	nt	nt	3.6%	-1.6%	nt	-14.9
Cc1cc(C)n(-c2ccc(C(=O)NCC3Cc4cc(-c5cnccn5)ccc4O3)cc2)n1 (centres undefined)	nt	nt	-10.5%[9.04 µM]	-27.3%	nt	nt
CCCCCOc1ccc(Cn2c(=O)oc3ccc(C)cc32)cc1OC	nt	-0.3%	25.9µM*	20.6µM*	nt	1.6
CNCc1c(OCc2ccccc2)ccc2ccccc12	?	nt	?	?	-85.9*	-21.2
CC(=O)Nc1cc(-c2ccccc2)cn2c(-c3cccc(C(C)=O)c3)cnc12	1.0	-23.1%	14.6µM*	10.3µM*	-2.7	1.4
CC(=O)NCCOC(=O)c1nn(Cc2ccccc2)c(=O)c2ccccc12	24.9	nt	-21.0%	?	20.0	2.2
O=C(Cn1nc(-c2ccc(Cl)cc2)c2ccccc2c1=O)Nc1cccc(Br)c1	nt	-2.6%	-21.2%	-8.7%	nt	5.3
COc1cccc(C(C)NC(=O)Nc2cc(Cl)ccc2OC)c1 (centres undefined)	6.0	nt	0.1%	?	21.2	-7.1
FC(F)Sc1ccc(-n2cc(-c3ccccc3)[n+]3c2CCC3)cc1	-16.4	-1.2%	5.8µM*	4.11µM*	0.0	-7.2
CC(C)(C)OC(=O)C[C@@H]1C/C=C\C[C@H](CC(=O)N(CCO)Cc2ccccc2)C(=O)N2CCC[C@@H]2COC1=O	12.7	-0.9%	-20.6%	-23.1%	-5.4	0.4
Cc1ccc(NC(=O)C(NC2CCCc3ccccc32)c2ccccc2)cc1Cl (centres undefined)	-8.3	nt	2.91µM*	18.4µM*	0.0	-17.3
O=C1[C@H]2[C@@H](c3ccccc3)N[C@]3(CCCN(Cc4ccccc4)C3=O)[C@H]2C(=O)N1Cc1ccccc1	-28.7	-3.7%	-17.0%	?	-14.5	-10.5
COc1cccc(NC(=O)c2ccc(NCCCN3CC(C)CC(C)C3)c([N+](=O)[O-])c2)c1 (centres undefined)	?	nt	0.2%	?	-6.8	-16.9
CCOC(=O)Cc1ccc(NC(=O)Nc2cc3c(cc2N2CCCCC2)n(C)c(=O)n3C)cc1	nt	3.5%	4.61µM*	2.59µM*	nt	7.8
CCOC(=O)c1cccc(NC(=O)c2cc(S(=O)(=O)N3CCCC3)cn2C)c1	nt	-1.0%	-6.8%	?	nt	-0.8
CC(C)N(C(=O)[C@H]1C[C@H](CC(=O)NCc2cccc(C(F)(F)F)c2)C(=O)N2CCc3c([nH]c4cc(-c5ccco5)ccc34)[C@]12C)C(C)C	28.9	3.5%	?	?	-67.4*	0.3
O=C(CCS(=O)(=O)c1ccccc1)NCc1ccccc1	12.7	-2.3%	-12.1%	9.3%	-5.8	2.4
O=[N+]([O-])c1ccc(Oc2cccnc2)c([N+](=O)[O-])c1	-9.4	1.6%	4.11µM*	5.8µM*	-111.6*	0.2
Cc1sc(NC(=O)CCl)c(C(=O)c2ccccc2)c1C	-66.3*	-0.2%	18.4µM*	9.2µM*	-98.2*	-3.9
O=[N+]([O-])c1ccc2nc(NCCCO)nc(-c3ccccc3)c2c1	-18.8	0.8%	9.2µM*	23.1µM*	-20.7	-7.2
CCC(C)NC(=O)CCc1c(C)nc2c(c(C)nn2-c2ccc(C)cc2)c1C (centres undefined)	nt	4.0%	14.6µM*	7.31µM*	nt	5.1
SMILES	DRD3 antagonist	ClpP mod	TDP1 cell CPT	TDP1 cell noCPT	IL1B secr inh	D3 ag
O=C(NC1CC2CCCC(C1)N2C(=O)Nc1ccc(F)cc1)c1ccccc1 (centres undefined)	-4.1	nt	3.9%	-2.2%	-2.9	0.5
CCOC(=O)c1ccc(NC(=O)c2cc3c([nH]c2=O)CC(c2ccccc2)CC3=O)cc1 (centres undefined)	nt	0.4%	11.3%	-27.2%	nt	2.0
CCOC(=O)c1cc(-c2ccccc2)nc2nc(N3CCCCC3)sc12	17.1	1.7%	?	?	14.6	1.9
Cc1ccc(S(=O)(=O)N2CCOC2CNC(=O)C(=O)NCc2ccc3c(c2)OCO3)cc1 (centres undefined)	-4.3	-0.2%	-24.8%	-4.8%	-20.9	-3.5
O=C(c1ccccc1)C(CN1CCCCC1)c1ccccc1 (centres undefined)	-76.9*	nt	1.84µM*	2.06µM*	-102.0*	-31.9
CCCC(=O)N1CCN(c2ccc(NC(=O)c3ccc([N+](=O)[O-])o3)cc2Cl)CC1	?	nt	0.92µM*	5.8µM*	-110.5*	-3.6
COc1ccc(NC(=O)C2CCC2)cc1S(=O)(=O)N1CCOCC1	-4.8	-1.1%	-7.3%	1.9%	-3.0	-1.8
Cc1ccc(-n2nnnc2C(Cl)c2nnnn2-c2ccc(C)cc2)cc1	14.5	-0.2%	14.6µM*	8.2µM*	-59.1*	7.1
O=C(CSc1nc(C2CCCCC2)nc2ccccc12)N1CCCC1	7.1	0.1%	?	?	-80.9*	0.1
CC(=O)Nc1ccc(-c2ccnc3c2CC(C(=O)Nc2cccc(OC(F)(F)F)c2)O3)cc1 (centres undefined)	0.0	4.1%	20.6µM*	18.4µM*	-12.9	-2.5
O=C(NCc1cccnc1)c1cc(C2CCCCN2S(=O)(=O)c2cccc3cccnc23)on1 (centres undefined)	16.4	-0.5%	11.6µM*	?	20.1	4.4
O=C(NC1(O)C(=O)c2ccccc2C1=O)c1ccccc1	?	-0.7%	25.9µM*	?	-7.8	2.7
Clc1nc(-c2cccnc2)nc2scc(-c3ccccc3)c12	4.4	-29.3%	?	?	-2.1	13.2

Compound activity: PubChem BioAssay, National Center for Advancing Translational Sciences (NCATS)
